# Measured values taken from PubChem BioAssay (NCATS).
# Records with an inconclusive call do not appear. Where a call stands in place of a potency, no number is given. The source made the active and inactive calls. Calls follow the shape of the dose curve; as a rule, active = well fitted cell-killing curve with a large enough effect; inconclusive = small, poorly fitted or top-dose-only effect; inactive = flat fitted curve, though single readings scatter.
# Assay: Vero cells viability qHTS for Zika virus inhibitors (AID 1347167)
# Details: cytotoxicity counter-screen (Zika); series mostly up to 45.9 µM
# Text: Avindra Nath, Ph.D., National Institute of Neurological Disorders and Stroke (NINDS), Bethesda, MD
# Radhakrishnan Padmanabhan, Ph.D., Georgetown University (GU), Washington D.C.
# Zika Virus causes congenital defects, including microcephaly and is associated with Guillain-Barre syndrome, eningoencephalitis and myelitis in infected adult. […] Using a target-based approach, we hope to establish a screening paradigm to uncover novel, cell-active NS2B-NS3 protease (Zika Virus) specific inhibitors from NCATS' collection of small molecules using qHTS.
# Four assay panel was created to identify potential Zika Virus inhibitors. Namely, (1) GU unlinked NS2B-NS3 AMC tagged protease qHTS, (2) GU unlinked NS2B-NS3 Rhodamine tagged protease qHTS, (3) NINDS linked NS2B-NS3 AMC tagged protease qHTS, (4) NINDS linked NS2B-NS3 Rhodamine tagged protease qHTS. Identified inhibitors were screened against the Vero and HepG2 cell viability assays using CellTiter Glo to exclude cytotoxic compounds.
# Early Translation Branch (ETB)
# National Center for Advancing Translational Sciences (NCATS), Rockville, MD
# National Institute of Health (NIH), Bethesda, Maryland
# Vero and HepG2 Cell Viability Assay:
# Vero and HepG2 cell cytotoxicity were determined using a luminescent readout with CellTiter Glo reagent (Promega, Madison, WI), which is based on measuring the ATP content within cells. Briefly, 4 microL of Vero or HepG2 cells at 2.5 x 10^5 cells/mL in DMEM containing 4% FBS were dispensed into 1536-well solid bottom tissue treated white plate using a Multidrop Combi dispenser (Thermo Scientific). Plates were incubated at 37 degrees C, 95% humidity, and 5% CO2 overnight to allow for cell attachment. Compounds were dissolved in DMSO at different concentrations and transferred via pintool (Wako Automation), for a final concentration of 0.029 µM - 57 microM. Plates were again incubated for 24 to 48 hours, followed by a 2 microL addition of CellTiter Glo. Finally, plates were incubated for 30 minutes at 37 degrees C and 5% CO2 before being read on a ViewLux (Perkin Elmer) for luminescence.
# Potency is read from the fitted curve at half-maximal effect.
row,SMILES,Potency
1,CCc1nc(N)nc(N)c1-c1ccc(Cl)cc1,inactive
2,CN(C)c1ccc(O)c2c1C[C@H]1C[C@H]3[C@H](N(C)C)C(=O)C(C(N)=O)=C(O)[C@@]3(O)C(=O)C1=C2O,inactive
3,COc1cc2c(cc1OC)C1CC(=O)C(CC(C)C)CN1CC2 (stereo not drawn),inactive
4,Cc1nc(Nc2ncc(C(=O)Nc3c(C)cccc3Cl)s2)cc(N2CCN(CCO)CC2)n1,282 µM (active)
5,N[C@@H](Cc1cc(I)c(Oc2cc(I)c(O)c(I)c2)c(I)c1)C(=O)O,inactive
6,CN(C)C(=O)[C@H](O)[C@H](Cc1ccccc1)NC(=O)c1cc2cc(Cl)ccc2[nH]1,inactive
7,Cc1nc(-c2ccc(OCC(C)C)c(C#N)c2)sc1C(=O)O,inactive
8,O=C(O)c1cn(-c2ccc(F)cc2)c2cc(N3CCNCC3)c(F)cc2c1=O,inactive
9,S=c1nc[nH]c2nc[nH]c12,inactive
10,Cc1c(OCC(F)(F)F)ccnc1CS(=O)c1nc2ccccc2[nH]1 (stereo not drawn),inactive
11,CC(C)C[C@H](NC(=O)[C@H](Cc1ccccc1)NC(=O)c1cnccn1)B(O)O,inactive
12,Oc1ccc(-c2nc(-c3ccc(F)cc3)c(-c3ccncc3)[nH]2)cc1,inactive
13,COc1c2occc2cc2ccc(=O)oc12,inactive
